hcDAF12 agonist = activators of H. contortus DAF-12 nuclear receptor | HEK293 hcDAF-12 lit1-tk-luc reporter, luminescence; 0% DMSO, 100% Δ7-dafachronic acid | activation, % at 6.8 µM | 1.4% of 370,000 active | AID 652067;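 active = activation above the mean of all tested compounds plus 3 SD, cut at about 5.5% in these data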
DAX1 inh-1 = DAX1 (NR0B1) inhibition, primary screen. inhibition, % at 6.8 µM. HEK293T StAR-luciferase reporter, SF-1/DAX-1 repression relief. AID 652010. 1.1% of 370,000 active;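 active = inhibition above the mean over all tested compounds plus 3 SD, cut at about 3.6% in these data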;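 also: higher inhibition means more luminescence from relief of DAX-1 repression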
hgDAF12 agonist = agonists of H. glycines DAF-12 nuclear receptor | HEK293 GAL4-hgDAF12 UAS-luciferase reporter, agonist luminescence; normalized to butyrate control | activation, % at 6.8 µM | 1.8% of 370,000 active | AID 687014;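 active = activation above a cutoff set at the mean of all screened compounds plus 3 SD, cut at about 10% in these data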
ssDAF12 agonist = activates DAF-12 receptor from parasite S. stercoralis. 1% of 370,000 active. HEK293 ssDAF-12/GRIP1 lit1-tk-luc reporter, luminescence; % of 3 µM dafachronic acid response. activation, % at 6.8 µM;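 active = activation above the mean over all tested compounds plus 3 SD, cut at about 0.9% in these data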
DAX1 inh-2 = NR0B1 (DAX1) inhibition | P51843 | HEK293 Gal4-DAX1 luciferase reporter, luminescence | 0.99% of 340,000 active | inhibition, % at 6.75 µM | AID 504766;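 active = inhibition above the mean over all tested compounds plus 3 SD, cut at about 4.2% in these data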;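 also: inhibition shows as a rise in luminescence from relieved DAX1 repression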
Target sequence (P51843 207-470 limits assumed): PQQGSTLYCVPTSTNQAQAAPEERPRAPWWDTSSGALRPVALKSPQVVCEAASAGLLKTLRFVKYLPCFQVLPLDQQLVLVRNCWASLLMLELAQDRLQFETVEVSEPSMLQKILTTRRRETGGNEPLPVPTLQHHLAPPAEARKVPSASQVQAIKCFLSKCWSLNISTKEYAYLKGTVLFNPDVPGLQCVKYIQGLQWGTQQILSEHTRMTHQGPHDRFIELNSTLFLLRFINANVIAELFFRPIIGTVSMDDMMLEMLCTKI
DAX1 inh confirm = confirmation of human DAX1 (NR0B1) inhibitors. shares compounds with DAX1 inh-1. HEK293T StAR-promoter luciferase reporter, SF-1/DAX-1 repression. AID 652134. 87% of 2,400 active. inhibition, % at 6.8 µM;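 active = inhibition above the average of every tested compound plus 3 SD, cut at about 3.8% in these data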;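 also: active compounds raise luminescence by relieving repression of the StAR reporter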
SF1 mutant ctr = nonselective inhibitor or artifact in SF-1 mutant DAX1 counter-screen; shares compounds with DAX1 inh-1; HEK293 StAR-luciferase, SF-1 AF2 mutant, luminescence; inhibition, % at 6.8 µM; 78% of 2,400 active;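 active = inhibition above the mean of all tested compounds plus 3 SD, cut at about 3% in these data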
LXR ag = LXR-beta agonism as hcDAF-12 counter-screen; shares compounds with hcDAF12 agonist; HEK293 Gal4-LXR tk-luc reporter, luminescence, 24 h; normalized: DMSO 0%, positive control 100%; activation, % at 6.8 µM; 3,400 tested, under 10 active;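 active = mean percent activation of the reporter above a cutoff set as the average over tested compounds plus their standard deviation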
Target sequence (P55055 whole entry, looked up, the tested form may be a part): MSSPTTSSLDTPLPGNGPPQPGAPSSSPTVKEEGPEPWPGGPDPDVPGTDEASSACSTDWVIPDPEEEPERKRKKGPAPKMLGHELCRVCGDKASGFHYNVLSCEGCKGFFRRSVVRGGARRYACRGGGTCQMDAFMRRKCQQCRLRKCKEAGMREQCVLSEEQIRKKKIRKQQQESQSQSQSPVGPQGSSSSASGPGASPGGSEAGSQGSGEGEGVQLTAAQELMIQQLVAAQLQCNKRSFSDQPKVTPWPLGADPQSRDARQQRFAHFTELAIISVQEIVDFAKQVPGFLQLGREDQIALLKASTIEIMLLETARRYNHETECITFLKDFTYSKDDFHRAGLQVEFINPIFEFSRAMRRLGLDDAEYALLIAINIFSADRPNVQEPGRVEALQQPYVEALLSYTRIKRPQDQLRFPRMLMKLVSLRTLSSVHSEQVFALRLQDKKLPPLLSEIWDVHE
hcDAF12 ag = confirmation of H. contortus DAF-12 agonists; shares compounds with hcDAF12 agonist; HEK293 hcDAF-12 lit1-tk-luc reporter, luminescence; % of Δ7-dafachronic acid response; activation, % at 6.8 µM; 61% of 3,400 active; AID 743032;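 active = mean activation across triplicate tests above the threshold derived from the earlier primary screen, cut at about 5.5% in these data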
A number is an active result; 0 = inactive; - = no result given. Compounds with a hit are over-represented: about 4.1% of the library has one in this group of screens.

SMILES | hcDAF12 agonist | DAX1 inh-1 | hgDAF12 agonist | ssDAF12 agonist | DAX1 inh-2 | DAX1 inh confirm | SF1 mutant ctr | LXR ag | hcDAF12 ag
Oc1[nH]c2ccccc2c1N=Nc1c(F)c(F)c(C(F)(F)F)c(F)c1F | 0 | 0 | 0 | 0 | 0 | - | - | - | -
CCOc1ccc(OCc2cccc(C(=O)O)c2)cc1 | 8.8 | 6.6 | 11 | 1.0 | 0 | 15 | 7.9 | 0 | 15
Nc1nn(-c2cccc(F)n2)cc1-c1ccc(Cl)cc1 | 11 | 5.9 | 18 | 1.4 | 0 | 13 | 5.3 | 0 | 9.8
COc1ccc(-c2cn3ccc4ccccc4c3n2)cc1 | 23 | 7.1 | 18 | 5.2 | 0 | 19 | 9.6 | 0 | 23
CN(C)CCN(C(=O)c1cccs1)c1nc2cc3c(cc2s1)OCCO3 | 7.0 | 5.1 | 0 | 1.4 | 0 | 4.7 | 5.0 | 0 | 0
Fc1ccc(-c2nc3n(n2)Cc2ccccc2-3)cc1 | 18 | 5.5 | 18 | 4.2 | 0 | 14 | 8.6 | 0 | 16
COC(=O)c1ccc(-c2nc(-c3cccs3)no2)cc1 | 6.8 | 6.8 | 14 | 1.8 | 0 | 0 | 0 | 0 | 0
COc1ccc(C2Nc3ccccc3C(=O)N2NC(C)=O)cc1OC (stereo unspecified) | 0 | 0 | 0 | 0 | 0 | - | - | - | -
Cc1ccc(-n2c(C)nc3oc4ccccc4c(=O)c3c2=O)cc1 | 12 | 4.5 | 0 | 1.8 | 0 | 8.5 | 6.1 | 0 | 9.2
O=C(NC1=NCCS1)c1cc2ccccc2o1 | 7.0 | 5.3 | 11 | 0 | 0 | 11 | 7.2 | 0 | 6.2
Cc1ccc(N/C=C/C(=O)c2cccs2)cc1 | 10 | 8.3 | 22 | 1.4 | 0 | 6.3 | 0 | 0 | 14
Cc1ccc(NC(=O)CSc2ccccc2NC(=O)c2cccc(Cl)c2)cc1Cl | 0 | 0 | 0 | 0 | 0 | - | - | - | -
COc1ccc(C(C)(C)C)cc1N1C(=O)[C@@H]2CSCCS(=O)(=O)N2C1=O | 0 | 0 | 0 | 0 | - | - | - | - | -
CCOC(=O)C1CSCCS(=O)(=O)N1Cc1ccccc1C (stereo unspecified) | 0 | 0 | 0 | 0 | - | - | - | - | -
O=C1NN(c2ccccc2)C(=O)/C1=C/c1coc2ccccc2c1=O | 17 | 4.8 | 13 | 1.7 | 0 | 0 | 0 | 0 | 0
O=C(/C=C/Nc1ccccc1F)c1cccs1 | 26 | 5.7 | 29 | 3.9 | 0 | 15 | 7.8 | 0 | 22
CNC(=O)Nc1ccc2nc(C)sc2c1 | 0 | 0 | 0 | 0 | 0 | - | - | - | -
CC(C)(C)c1ccc(S(=O)(=O)N2CCC(C(=O)NCCC3=CCCCC3)CC2)cc1 | 0 | 0 | 0 | 0 | - | - | - | - | -
Cc1nnc(-c2ccccc2)o1 | 0 | 0 | 0 | 0 | 0 | - | - | - | -
Cc1cccc(-c2nnc(SCc3cccc4ccccc34)n2-c2ccc(Cl)cc2)c1 | 0 | 0 | 0 | 0 | - | - | - | - | -
Cn1cccc1C(=O)OCc1csc(-c2ccccc2)n1 | 16 | 5.3 | 16 | 3.1 | 0 | 14 | 8.0 | 0 | 17
Cc1ccc(Nc2ncccc2C(=O)O)cc1C | 0 | 0 | 0 | 0 | 0 | - | - | - | -
CC(C)(C)NC(=O)NC(=O)COc1ccc(Br)cc1Br | 6.6 | 7.5 | 17 | 0 | 0 | 18 | 6.0 | 0 | 9.5
O=c1cc(-c2ccc(O)c(O)c2)oc2c1ccc1ccccc12 | 0 | 0 | 0 | 0 | 0 | - | - | - | -
O=c1cc(-c2ccccc2)oc2ccc3ccccc3c12 | 8.7 | 4.6 | 0 | 0 | 0 | 0 | 0 | 0 | 9.8
SMILES | hcDAF12 agonist | DAX1 inh-1 | hgDAF12 agonist | ssDAF12 agonist | DAX1 inh-2 | DAX1 inh confirm | SF1 mutant ctr | LXR ag | hcDAF12 ag
CCC/C=N/NC(=O)c1ccc(F)cc1 | 0 | 0 | 0 | 0 | 0 | - | - | - | -
CC(=O)c1ccc(NC(=O)c2ccc3nc(C)sc3c2)cc1 | 0 | 0 | 0 | 0 | 0 | - | - | - | -
COc1ccc(-c2cc3ccccc3c(=O)o2)cc1 | 12 | 7.7 | 25 | 2.2 | - | 13 | 6.6 | 0 | 11
COc1ccc(CC(=O)N2N=C(C)CC2(O)C(F)(F)F)cc1OC (stereo unspecified) | 0 | 0 | 0 | 0 | 0 | - | - | - | -
CN(c1ccc(O)cc1)c1nc(-c2ccccc2)cs1 | 8.8 | 5.0 | 20 | 0 | 0 | 12 | 6.0 | 0 | 6.2
O=C(/C=C/Nc1ccc(F)cc1F)c1cccs1 | 12 | 6.1 | 21 | 2.4 | 0 | 8.3 | 0 | 0 | 15
N#C/C(=N/Nc1ccccc1F)C(=N)N1CCOCC1 | 0 | 0 | 0 | 0 | 0 | - | - | - | -
C=C1CCC2C(C)(C)CCC[C@]2(C)[C@H]1CC1=C(O)C(=O)C(CO)=CC1=O (stereo partly specified) | 0 | 0 | 0 | 0 | - | - | - | - | -
CCOC(=O)[C@@]12CN(C(=O)OC(C)(C)C)CC=C1N(Cc1ccc(OC)cc1)C(=O)[C@H]2CC(=O)NCc1ccccc1 | 0 | 0 | 0 | 0 | - | - | - | - | -
Cc1ccsc1C(=O)OCc1csc(-c2ccccc2)n1 | 13 | 4.7 | 16 | 2.7 | 0 | 21 | 14 | 0 | 14
O=C(NC1CCCc2ccccc21)C1CCCC1 (stereo unspecified) | 0 | 0 | 0 | 0 | 0 | - | - | - | -
COc1cccc(C(=O)Nc2nnc(C(C)C)s2)c1 | 6.8 | 4.8 | 0 | 0 | 0 | 9.0 | 3.1 | 0 | 7.3
CC(C)C[C@@H]1COc2cccc(N3CCCC3)c2S(=O)(=O)N1C | 0 | 0 | 0 | 0 | - | - | - | - | -
O=c1[nH]c(=O)n([C@H]2C[C@H](O)[C@@H](CO)O2)cc1Br | 8.8 | 13 | 38 | 0 | 0 | 14 | 5.5 | 0 | 12
COc1ccc(-n2ncc3c(N4CCCCC4)ncnc32)cc1 | - | - | - | - | 0 | - | - | - | -
O=C(OCc1csc(-c2ccccc2)n1)c1cccs1 | 0 | 0 | 0 | 0 | 0 | - | - | - | -
COc1ccc(-c2cn3nc4c(nc3n2)CCCC4)cc1 | 0 | 0 | 0 | 0 | 0 | - | - | - | -
CCCCCCC12C(=Cc3cc4c(cc31)OCCO4)c1cc(OC)c(OC)cc1C(CC(=O)O)N2C(=O)OC (stereo unspecified) | 0 | 0 | 0 | 0 | - | - | - | - | -
O=C(/C=C/Nc1ccc(Br)cc1F)c1ccco1 | 14 | 6.0 | 23 | 1.5 | 0 | 7.7 | 0 | 0 | 9.9
COC(=O)[C@]12C[C@H](CC(=O)NCCC(C)C)C(=O)N(Cc3ccco3)C1=C[C@H](C(C)C)O[C@@H]2C1CC1 | 0 | 0 | 0 | 0 | - | - | - | - | -
CC1=NC(=O)C(N=Nc2ccccc2C(=O)O)N1c1ccccc1 (stereo unspecified) | 0 | 0 | 0 | 0 | - | - | - | - | -
